# Source: ChEMBL document CHEMBL1961873, “Compounds: GSK PKIS; Assays: Nanosyn kinase panel” (2012)
# Values joined by “and” are separate entries in the source; they are usually repeats but may differ in a detail not shown here. Identical values can stand only once.
# Assays:
# [1] = biological target: T1, Mitogen-activated protein kinase 12 (Homo sapiens) (UniProt P53778); conditions: at 1 µM;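 further: values are averaged p38gamma kinase inhibition readings, compounds tested at 1 µM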
# T1 sequence (whole entry): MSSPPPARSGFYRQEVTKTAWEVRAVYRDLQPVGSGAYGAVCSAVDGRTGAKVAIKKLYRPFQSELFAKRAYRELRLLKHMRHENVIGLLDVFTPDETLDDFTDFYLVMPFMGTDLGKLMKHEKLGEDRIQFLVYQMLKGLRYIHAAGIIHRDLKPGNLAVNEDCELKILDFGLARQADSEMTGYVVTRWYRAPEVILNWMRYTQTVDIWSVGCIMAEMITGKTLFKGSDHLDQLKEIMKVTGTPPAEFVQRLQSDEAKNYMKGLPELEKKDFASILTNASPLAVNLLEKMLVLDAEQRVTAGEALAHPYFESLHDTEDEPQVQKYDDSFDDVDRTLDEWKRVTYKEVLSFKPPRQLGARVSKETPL
# [2] = biological target: SRSF protein kinase 1 (Homo sapiens) (UniProt Q96SB4); conditions: at 0.1 µM
# Chain of SRSF protein kinase 1 (Homo sapiens) (Q96SB4 whole entry, canonical isoform): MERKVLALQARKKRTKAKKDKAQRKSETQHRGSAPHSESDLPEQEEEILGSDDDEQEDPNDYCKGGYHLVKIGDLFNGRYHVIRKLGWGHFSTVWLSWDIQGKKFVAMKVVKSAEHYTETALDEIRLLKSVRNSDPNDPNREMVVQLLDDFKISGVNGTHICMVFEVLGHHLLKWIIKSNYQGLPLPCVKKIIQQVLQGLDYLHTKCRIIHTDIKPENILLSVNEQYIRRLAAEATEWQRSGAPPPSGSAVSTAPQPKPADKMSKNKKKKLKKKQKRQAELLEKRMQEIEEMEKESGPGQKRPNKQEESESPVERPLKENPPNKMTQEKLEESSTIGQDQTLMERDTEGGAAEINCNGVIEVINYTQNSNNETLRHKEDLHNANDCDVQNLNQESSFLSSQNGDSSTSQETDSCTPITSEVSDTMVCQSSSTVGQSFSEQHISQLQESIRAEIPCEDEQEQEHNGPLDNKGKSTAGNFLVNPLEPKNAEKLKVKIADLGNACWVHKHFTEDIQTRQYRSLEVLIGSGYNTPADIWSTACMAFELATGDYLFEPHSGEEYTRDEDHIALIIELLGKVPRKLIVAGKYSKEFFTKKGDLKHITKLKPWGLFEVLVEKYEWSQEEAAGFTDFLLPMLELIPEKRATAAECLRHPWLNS
# [3] = biological target: SRSF protein kinase 1 (Homo sapiens) (UniProt Q96SB4); conditions: at 1 µM
# [4] = biological target: Phosphatidylinositol 4,5-bisphosphate 3-kinase catalytic subunit alpha isoform (Homo sapiens) (UniProt P42336); conditions: at 0.1 µM
# Chain of Phosphatidylinositol 4,5-bisphosphate 3-kinase catalytic subunit alpha isoform (Homo sapiens) (P42336 whole entry, canonical isoform): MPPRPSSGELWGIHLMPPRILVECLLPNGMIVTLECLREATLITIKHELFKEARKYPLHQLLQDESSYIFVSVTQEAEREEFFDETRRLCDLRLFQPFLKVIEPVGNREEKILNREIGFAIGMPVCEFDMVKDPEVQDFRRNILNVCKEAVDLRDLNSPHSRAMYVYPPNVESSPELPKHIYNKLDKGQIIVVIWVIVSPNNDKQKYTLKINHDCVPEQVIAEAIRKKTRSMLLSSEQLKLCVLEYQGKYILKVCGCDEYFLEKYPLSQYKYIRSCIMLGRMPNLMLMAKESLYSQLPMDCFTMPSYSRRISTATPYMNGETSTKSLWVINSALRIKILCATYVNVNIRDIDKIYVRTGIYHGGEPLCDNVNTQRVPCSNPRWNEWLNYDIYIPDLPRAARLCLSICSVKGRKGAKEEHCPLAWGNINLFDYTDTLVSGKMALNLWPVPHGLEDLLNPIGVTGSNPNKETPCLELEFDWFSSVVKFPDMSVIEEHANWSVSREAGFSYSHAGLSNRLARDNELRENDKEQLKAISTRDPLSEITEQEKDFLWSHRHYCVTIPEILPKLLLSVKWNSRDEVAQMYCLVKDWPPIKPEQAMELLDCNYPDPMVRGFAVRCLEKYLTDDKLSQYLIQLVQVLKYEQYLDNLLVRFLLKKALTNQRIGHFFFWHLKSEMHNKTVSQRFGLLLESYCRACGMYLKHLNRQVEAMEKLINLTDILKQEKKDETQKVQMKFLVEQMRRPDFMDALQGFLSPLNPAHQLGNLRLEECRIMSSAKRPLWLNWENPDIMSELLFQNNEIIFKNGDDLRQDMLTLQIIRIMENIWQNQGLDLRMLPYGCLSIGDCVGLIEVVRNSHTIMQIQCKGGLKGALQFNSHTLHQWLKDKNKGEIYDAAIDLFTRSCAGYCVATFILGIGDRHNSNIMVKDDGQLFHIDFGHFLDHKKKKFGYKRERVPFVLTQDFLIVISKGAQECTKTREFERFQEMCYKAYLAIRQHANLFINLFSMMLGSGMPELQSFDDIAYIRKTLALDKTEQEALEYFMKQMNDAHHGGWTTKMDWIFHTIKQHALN
# [5] = biological target: Phosphatidylinositol 4,5-bisphosphate 3-kinase catalytic subunit alpha isoform (Homo sapiens) (UniProt P42336); conditions: at 1 µM
# [6] = biological target: T2, Phosphatidylinositol 4,5-bisphosphate 3-kinase catalytic subunit delta isoform (Homo sapiens) (UniProt O00329); conditions: at 0.1 µM
# T2 sequence (whole entry): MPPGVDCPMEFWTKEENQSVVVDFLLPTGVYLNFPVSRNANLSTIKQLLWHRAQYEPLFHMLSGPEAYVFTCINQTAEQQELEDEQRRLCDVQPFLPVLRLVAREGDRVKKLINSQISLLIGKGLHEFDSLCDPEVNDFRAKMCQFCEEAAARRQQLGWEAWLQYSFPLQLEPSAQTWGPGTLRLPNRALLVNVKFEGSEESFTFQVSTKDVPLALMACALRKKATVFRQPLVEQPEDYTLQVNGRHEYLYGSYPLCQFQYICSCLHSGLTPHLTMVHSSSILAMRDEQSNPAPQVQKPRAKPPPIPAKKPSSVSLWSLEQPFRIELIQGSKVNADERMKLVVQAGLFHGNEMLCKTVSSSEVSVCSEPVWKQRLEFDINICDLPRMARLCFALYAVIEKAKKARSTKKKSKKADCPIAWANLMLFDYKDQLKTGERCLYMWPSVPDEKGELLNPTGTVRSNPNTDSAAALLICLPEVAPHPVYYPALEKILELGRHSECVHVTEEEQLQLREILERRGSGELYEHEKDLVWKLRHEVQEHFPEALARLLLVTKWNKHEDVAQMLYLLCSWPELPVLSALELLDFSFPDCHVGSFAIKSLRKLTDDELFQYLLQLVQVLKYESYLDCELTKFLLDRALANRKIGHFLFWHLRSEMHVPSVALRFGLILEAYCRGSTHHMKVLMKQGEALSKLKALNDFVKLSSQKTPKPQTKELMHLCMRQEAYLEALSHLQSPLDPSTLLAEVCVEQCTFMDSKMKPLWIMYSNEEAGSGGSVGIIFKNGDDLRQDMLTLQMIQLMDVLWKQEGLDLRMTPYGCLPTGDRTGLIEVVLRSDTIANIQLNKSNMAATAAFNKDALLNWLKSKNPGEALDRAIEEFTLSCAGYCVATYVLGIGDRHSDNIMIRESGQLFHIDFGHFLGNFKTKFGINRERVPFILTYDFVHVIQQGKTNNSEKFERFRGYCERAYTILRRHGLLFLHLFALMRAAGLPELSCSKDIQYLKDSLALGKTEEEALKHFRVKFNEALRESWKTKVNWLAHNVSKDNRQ
# [7] = biological target: T2, Phosphatidylinositol 4,5-bisphosphate 3-kinase catalytic subunit delta isoform (Homo sapiens); conditions: at 1 µM
# [8] = biological target: Phosphatidylinositol 4-kinase beta (Homo sapiens) (UniProt Q9UBF8); conditions: at 0.1 µM
# Chain of Phosphatidylinositol 4-kinase beta (Homo sapiens) (Q9UBF8 2-816 limits assumed): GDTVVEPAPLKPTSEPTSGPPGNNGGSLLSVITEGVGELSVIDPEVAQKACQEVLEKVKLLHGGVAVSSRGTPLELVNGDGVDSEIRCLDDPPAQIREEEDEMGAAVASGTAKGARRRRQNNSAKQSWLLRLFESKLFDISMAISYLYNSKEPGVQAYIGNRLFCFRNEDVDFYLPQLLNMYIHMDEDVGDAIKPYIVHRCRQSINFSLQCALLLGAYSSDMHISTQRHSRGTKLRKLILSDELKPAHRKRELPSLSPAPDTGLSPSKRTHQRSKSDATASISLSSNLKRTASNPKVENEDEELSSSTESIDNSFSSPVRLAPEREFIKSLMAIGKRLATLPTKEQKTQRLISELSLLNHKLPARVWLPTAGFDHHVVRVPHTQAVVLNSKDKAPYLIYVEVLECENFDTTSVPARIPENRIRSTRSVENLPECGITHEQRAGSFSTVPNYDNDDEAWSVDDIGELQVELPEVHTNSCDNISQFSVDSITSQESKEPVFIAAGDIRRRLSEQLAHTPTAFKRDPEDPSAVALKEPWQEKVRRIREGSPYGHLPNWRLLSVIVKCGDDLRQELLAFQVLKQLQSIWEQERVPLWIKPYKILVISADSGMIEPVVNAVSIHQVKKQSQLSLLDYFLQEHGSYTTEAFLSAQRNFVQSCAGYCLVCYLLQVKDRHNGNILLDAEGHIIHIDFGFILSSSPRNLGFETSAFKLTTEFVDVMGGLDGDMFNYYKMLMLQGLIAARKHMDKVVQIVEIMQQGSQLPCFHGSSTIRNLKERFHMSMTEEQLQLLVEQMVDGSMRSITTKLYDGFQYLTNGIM
# [9] = biological target: Phosphatidylinositol 4-kinase beta (Homo sapiens) (UniProt Q9UBF8); conditions: at 1 µM
# [10] = biological target: Sphingosine kinase 1 (Homo sapiens) (UniProt Q9NYA1); conditions: at 0.1 µM
# Chain of Sphingosine kinase 1 (Homo sapiens) (Q9NYA1 whole entry): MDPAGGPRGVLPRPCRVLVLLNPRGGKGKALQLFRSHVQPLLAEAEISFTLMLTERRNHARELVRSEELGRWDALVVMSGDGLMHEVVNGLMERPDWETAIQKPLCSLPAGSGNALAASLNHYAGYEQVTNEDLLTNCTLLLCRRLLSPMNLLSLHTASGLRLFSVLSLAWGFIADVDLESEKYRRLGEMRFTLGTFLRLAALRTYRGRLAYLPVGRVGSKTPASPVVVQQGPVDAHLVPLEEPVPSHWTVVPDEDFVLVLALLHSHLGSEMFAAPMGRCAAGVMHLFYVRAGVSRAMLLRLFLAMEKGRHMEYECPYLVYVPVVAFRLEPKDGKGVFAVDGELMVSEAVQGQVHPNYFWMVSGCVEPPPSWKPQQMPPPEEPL
# [11] = biological target: Sphingosine kinase 1 (Homo sapiens) (UniProt Q9NYA1); conditions: at 1 µM
# [12] = biological target: T3, Sphingosine kinase 2 (Homo sapiens) (UniProt Q9NRA0); conditions: at 0.1 µM
# T3 sequence (whole entry): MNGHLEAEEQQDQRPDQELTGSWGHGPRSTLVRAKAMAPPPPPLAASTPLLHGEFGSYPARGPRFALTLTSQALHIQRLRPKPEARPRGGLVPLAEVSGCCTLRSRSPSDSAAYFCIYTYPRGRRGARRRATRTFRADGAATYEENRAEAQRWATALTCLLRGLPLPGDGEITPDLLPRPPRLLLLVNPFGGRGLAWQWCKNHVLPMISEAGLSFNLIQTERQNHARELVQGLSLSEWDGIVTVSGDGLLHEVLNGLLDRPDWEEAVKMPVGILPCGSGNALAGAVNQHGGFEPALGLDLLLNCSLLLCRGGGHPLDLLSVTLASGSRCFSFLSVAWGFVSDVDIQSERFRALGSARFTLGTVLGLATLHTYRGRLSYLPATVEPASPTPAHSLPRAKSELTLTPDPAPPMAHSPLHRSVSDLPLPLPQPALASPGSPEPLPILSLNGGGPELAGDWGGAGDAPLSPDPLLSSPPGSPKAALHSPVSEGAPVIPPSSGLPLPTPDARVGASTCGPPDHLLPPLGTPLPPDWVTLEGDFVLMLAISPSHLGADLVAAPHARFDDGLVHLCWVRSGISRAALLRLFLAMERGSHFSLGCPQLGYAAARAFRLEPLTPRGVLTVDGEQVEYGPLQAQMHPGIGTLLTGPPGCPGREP
# [13] = biological target: T3, Sphingosine kinase 2 (Homo sapiens); conditions: at 1 µM
# [14] = biological target: Casein kinase II subunit alpha (Homo sapiens) (UniProt P68400); conditions: at 0.1 µM
# Chain of Casein kinase II subunit alpha (Homo sapiens) (P68400 whole entry, looked up): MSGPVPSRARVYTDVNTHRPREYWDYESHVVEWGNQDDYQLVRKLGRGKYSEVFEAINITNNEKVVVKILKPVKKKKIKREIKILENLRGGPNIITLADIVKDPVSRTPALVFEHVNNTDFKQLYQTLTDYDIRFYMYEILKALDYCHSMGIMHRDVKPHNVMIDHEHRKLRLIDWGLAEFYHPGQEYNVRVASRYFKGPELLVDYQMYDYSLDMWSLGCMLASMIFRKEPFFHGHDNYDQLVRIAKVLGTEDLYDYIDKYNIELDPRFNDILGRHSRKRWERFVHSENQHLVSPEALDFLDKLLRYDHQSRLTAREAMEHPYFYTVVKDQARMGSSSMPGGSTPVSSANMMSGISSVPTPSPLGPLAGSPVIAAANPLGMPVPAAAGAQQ
# [15] = biological target: Casein kinase II subunit alpha (Homo sapiens) (UniProt P68400); conditions: at 1 µM
# [16] = biological target: T4, Inhibitor of nuclear factor kappa-B kinase subunit alpha (Homo sapiens) (UniProt O15111); conditions: at 0.1 µM
# T4 sequence (whole entry): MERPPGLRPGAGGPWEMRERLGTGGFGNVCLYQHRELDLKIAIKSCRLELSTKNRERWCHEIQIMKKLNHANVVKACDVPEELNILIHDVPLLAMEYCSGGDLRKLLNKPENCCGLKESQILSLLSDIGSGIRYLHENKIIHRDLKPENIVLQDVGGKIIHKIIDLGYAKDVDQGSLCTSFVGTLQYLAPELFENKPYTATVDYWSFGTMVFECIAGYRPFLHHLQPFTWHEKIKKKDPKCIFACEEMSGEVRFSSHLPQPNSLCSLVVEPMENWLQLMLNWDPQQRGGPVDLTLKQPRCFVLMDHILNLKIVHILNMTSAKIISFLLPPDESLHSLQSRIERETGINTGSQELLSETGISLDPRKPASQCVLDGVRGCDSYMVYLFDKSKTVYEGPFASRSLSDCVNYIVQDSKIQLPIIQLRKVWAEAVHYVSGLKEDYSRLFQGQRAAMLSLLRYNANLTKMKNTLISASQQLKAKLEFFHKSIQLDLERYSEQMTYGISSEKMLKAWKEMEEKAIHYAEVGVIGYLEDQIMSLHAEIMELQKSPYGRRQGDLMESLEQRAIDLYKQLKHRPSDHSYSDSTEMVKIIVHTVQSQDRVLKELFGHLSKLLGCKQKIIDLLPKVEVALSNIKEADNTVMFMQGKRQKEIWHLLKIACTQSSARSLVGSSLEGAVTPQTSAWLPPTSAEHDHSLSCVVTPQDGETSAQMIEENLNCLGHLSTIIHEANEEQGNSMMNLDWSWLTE
# [17] = biological target: T4, Inhibitor of nuclear factor kappa-B kinase subunit alpha (Homo sapiens); conditions: at 1 µM
# [18] = biological target: T5, Inhibitor of nuclear factor kappa-B kinase subunit beta (Homo sapiens) (UniProt O14920); conditions: at 0.1 µM
# T5 sequence (whole entry): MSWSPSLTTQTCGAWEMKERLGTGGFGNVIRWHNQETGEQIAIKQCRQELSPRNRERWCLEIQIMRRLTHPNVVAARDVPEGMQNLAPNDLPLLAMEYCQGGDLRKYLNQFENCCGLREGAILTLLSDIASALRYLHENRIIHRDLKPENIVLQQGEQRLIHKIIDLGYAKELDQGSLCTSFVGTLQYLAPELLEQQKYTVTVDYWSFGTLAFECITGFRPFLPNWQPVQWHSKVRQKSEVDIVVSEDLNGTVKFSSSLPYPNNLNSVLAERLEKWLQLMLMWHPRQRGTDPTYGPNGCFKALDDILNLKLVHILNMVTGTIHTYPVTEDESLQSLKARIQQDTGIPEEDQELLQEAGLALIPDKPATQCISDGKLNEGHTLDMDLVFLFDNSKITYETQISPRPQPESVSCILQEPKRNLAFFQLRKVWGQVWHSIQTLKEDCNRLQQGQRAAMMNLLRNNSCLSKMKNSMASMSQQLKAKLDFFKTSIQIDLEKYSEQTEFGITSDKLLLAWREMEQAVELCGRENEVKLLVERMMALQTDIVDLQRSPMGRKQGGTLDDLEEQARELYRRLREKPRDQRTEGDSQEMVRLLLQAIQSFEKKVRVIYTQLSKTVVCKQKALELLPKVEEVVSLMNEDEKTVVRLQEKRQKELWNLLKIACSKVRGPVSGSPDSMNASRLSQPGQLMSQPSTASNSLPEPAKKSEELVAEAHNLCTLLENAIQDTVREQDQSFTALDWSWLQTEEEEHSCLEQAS
# [19] = biological target: T5, Inhibitor of nuclear factor kappa-B kinase subunit beta (Homo sapiens); conditions: at 1 µM
# [20] = biological target: T6, Inhibitor of nuclear factor kappa-B kinase subunit epsilon (Homo sapiens) (UniProt Q14164); conditions: at 0.1 µM;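 further: mean inhibition of IKKε reported, from the GSK PKIS dataset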
# T6 sequence (whole entry): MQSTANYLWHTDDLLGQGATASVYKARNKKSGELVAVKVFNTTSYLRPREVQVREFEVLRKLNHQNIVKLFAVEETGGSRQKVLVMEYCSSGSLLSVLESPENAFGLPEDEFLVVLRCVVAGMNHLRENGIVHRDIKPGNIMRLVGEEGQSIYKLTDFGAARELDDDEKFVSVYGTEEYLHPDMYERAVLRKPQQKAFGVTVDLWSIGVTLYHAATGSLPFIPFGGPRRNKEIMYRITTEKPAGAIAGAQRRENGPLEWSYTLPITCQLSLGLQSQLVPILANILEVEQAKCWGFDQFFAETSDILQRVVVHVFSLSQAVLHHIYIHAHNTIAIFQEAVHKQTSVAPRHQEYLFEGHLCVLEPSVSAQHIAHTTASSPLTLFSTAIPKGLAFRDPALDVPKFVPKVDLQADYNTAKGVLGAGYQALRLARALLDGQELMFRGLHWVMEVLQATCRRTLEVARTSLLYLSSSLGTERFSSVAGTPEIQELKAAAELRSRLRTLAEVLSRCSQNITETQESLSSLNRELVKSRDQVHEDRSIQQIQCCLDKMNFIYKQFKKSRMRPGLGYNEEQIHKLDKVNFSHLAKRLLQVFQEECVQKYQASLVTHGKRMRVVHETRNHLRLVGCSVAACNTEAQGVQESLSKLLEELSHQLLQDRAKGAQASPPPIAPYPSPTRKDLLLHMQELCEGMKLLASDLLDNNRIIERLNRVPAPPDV
Structure (SMILES),inhibition [1],inhibition [2],inhibition [3],inhibition [4],inhibition [5],inhibition [6],inhibition [7],inhibition [8],inhibition [9],inhibition [10],inhibition [11],inhibition [12],inhibition [13],inhibition [14],inhibition [15],inhibition [16],inhibition [17],inhibition [18],inhibition [19],inhibition [20]
Cn1c(-c2nonc2N)nc2cnccc21,2.23%,-3.06%,-4.33%,1.04%,3.15%,1.35%,1.72%,1.38%,-3.7%,-0.45%,3.87%,2.29%,0.16%,1.78%,-1.25%,1.72%,7.51%,5.29%,1.73%,6.16%
Nc1ncnc2occ(-c3ccc(NC(=O)Nc4cc(C(F)(F)F)ccc4F)cc3)c12,52% and 44.9%,1.86% and 3.34%,28.9% and 22%,0.21% and -1.3%,1.36% and 0.28%,1.09% and -2.88%,2.46% and -0.2%,0.95% and 17.2%,10.9% and 7.67%,3.31% and 0.73%,-0.65% and 1.59%,-1.33% and 0%,11.6% and 0%,2.39% and -3.9%,6.35% and 0.16%,5.79% and 7.04%,6.73% and 11.3%,1.45% and -2.16%,2.13% and 1.62%,1.57% and 0.44%
O=C(Nc1n[nH]c2nnc(-c3cccnc3)cc12)C1CC1,3.03%,-1.16%,-0.28%,0.13%,1.26%,1.05%,1.67%,-1.26%,3.04%,1.36%,-2.26%,-0.36%,-1.77%,3.14%,5.42%,0.84%,-0.73%,1.55%,1.04%,-2.46%
